# Experimental data: PubChem BioAssay (Tox21)
# Inconclusive results are not listed. Where a call stands in place of a potency, no number is given. Active and inactive are the calls of the source. Unless noted, calls follow the shape of the dose curve; as a rule, active = well fitted curve in the direction sought with a large enough effect in the repeat runs; inconclusive = weak or mixed curves; inactive = no such curve, though single readings can be large; an effect the other way counts as inactive or inconclusive.
# Experiment: qHTS assay to identify small molecule phospholipidosis (PLD) inducers (AID 1259344; active = well fitted curve in the direction sought with a large enough effect; an effect the other way counts as inactive or inconclusive)
# Settings: HepG2 phospholipidosis, LipidTOX Red imaging, 24 h; series mostly up to 38.3 µM
# How it was run: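 HepG2 cells grown on collagen I take up LipidTOX Red while exposed to compound for 24 h; after fixation they are imaged at 20x and pit metrics are extracted.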
row,SMILES,Potency
1,N[C@@H](Cc1cc(I)c(O)c(I)c1)C(=O)O,inactive
2,CSCC[C@H](NC(=O)[C@H](Cc1c[nH]c2ccccc12)NC(=O)CCNC(=O)OC(C)(C)C)C(=O)N[C@@H](CC(=O)O)C(=O)N[C@@H](Cc1ccccc1)C(N)=O,inactive
3,O=C(Nc1ccc(C(=O)O)c(O)c1)c1ccccc1,inactive
4,Cc1ccc(N(CC2=NCCN2)c2cccc(O)c2)cc1,inactive
5,CC(CCc1ccc(O)cc1)NCCc1ccc(O)c(O)c1 (stereo unspecified),inactive
6,COc1cc(NCc2ccc3nc(N)nc(N)c3c2C)cc(OC)c1OC,inactive
7,Cc1ccc(Nc2c(F)cccc2Cl)c(CC(=O)O)c1,inactive

# Experiment: qHTS assay to identify small molecule HDAC inhibitors (AID 1259364); also: potency is read from the fitted curve at half-maximal effect;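 also: wild-type HCT-116 cells with endogenous class I/II HDAC activity; nearly all actives have a fitted effect of over 45% in size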
# Settings: HCT-116 HDAC-Glo I/II luminescence, 2 h; series mostly up to 92.4 µM
# How it was run: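 Relative class I and II HDAC activity is taken from the luminogenic signal in HCT-116 cells, with compound exposure 2 hr and reagent development 30 min at room temperature.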
row,SMILES,Potency
1,O=C1NC(=O)c2cccc3cccc1c23,inactive
2,Cc1ccc(NC(=O)N(C)C)cc1NC(=O)N(C)C,inactive
3,O=[N+]([O-])C1(Br)COCOC1,inactive
4,O=C(O)c1cccc(Oc2ccccc2)c1,inactive
5,Nc1c(Cl)cc(Cl)cc1[N+](=O)[O-],inactive
6,C=C(C)c1ccccc1,inactive
7,N[C@@H](Cc1cc(I)c(O)c(I)c1)C(=O)O,inactive
8,CCCCCc1ccco1,inactive
9,CSCC[C@H](NC(=O)[C@H](Cc1c[nH]c2ccccc12)NC(=O)CCNC(=O)OC(C)(C)C)C(=O)N[C@@H](CC(=O)O)C(=O)N[C@@H](Cc1ccccc1)C(N)=O,inactive
10,CCCCCCOC(=O)CCCCC,inactive
11,O=C(Nc1ccc(C(=O)O)c(O)c1)c1ccccc1,1.68 µM (active)
12,COC(OC)OC,inactive
13,CC(C)COC(=O)COc1cc(Cl)c(Cl)cc1Cl,inactive
14,BrC(Br)C(Br)Br,inactive
15,O=c1[nH][nH]c(=O)c2cc([N+](=O)[O-])ccc12,inactive
16,C1CCCCC1,inactive
17,O=C(Oc1ccccc1)c1ccc2ccccc2c1O,9.69 µM (active)
18,COC(=O)CC(C(C)=O)C(=O)OC (stereo unspecified),inactive

row,SMILES,Potency
1,NC(=O)c1ccccc1[N+](=O)[O-],inactive
2,Cc1ccc(N(CCO)CCO)cc1,inactive
3,CC[C@H]1OC(=O)[C@H](C)[C@@H](O[C@H]2C[C@@](C)(OC)[C@@H](O)[C@H](C)O2)[C@H](C)[C@@H](O[C@@H]2O[C@H](C)C[C@H](N(C)C)[C@H]2O)[C@](C)(O)C[C@@H](C)CN(C)[C@H](C)[C@@H](O)[C@]1(C)O,inactive
4,Cc1ccc(N(CC2=NCCN2)c2cccc(O)c2)cc1,inactive
5,O=S(=O)(O)CO,inactive
6,O=C(c1ccccc1)c1ccc(O)cc1,inactive
7,CC(CCc1ccc(O)cc1)NCCc1ccc(O)c(O)c1 (stereo unspecified),inactive
8,Oc1ccc2c(c1)Cc1ccccc1-2,inactive
9,O=C(O)CO,inactive
10,CCCCCCCCCCCCCOS(=O)(=O)O,inactive
11,COc1cc(NCc2ccc3nc(N)nc(N)c3c2C)cc(OC)c1OC,inactive
12,ClC1=C(Cl)C1(Cl)Cl,inactive
13,Cc1ccc(Nc2c(F)cccc2Cl)c(CC(=O)O)c1,inactive
14,CCSC(=O)N(CC)CC,inactive
15,CC(C)C(=O)OCCOc1ccccc1,inactive
16,CCN(Cc1cccc(S(=O)(=O)O)c1)c1ccc(C(=C2C=CC(=[N+](CC)Cc3cccc(S(=O)(=O)O)c3)C=C2)c2ccccc2S(=O)(=O)[O-])cc1,6.14 µM (active)
17,CCCCCCCCCCCSCC(=O)O,inactive

# Experiment: qHTS assay to identify small molecule HDAC inhibitors - cell viability counter screen (AID 1259365); also: nearly all actives have a fitted effect of over 50% in size
# Settings: HCT-116 viability, CellTiter-Glo ATP luminescence, 2 h; series mostly up to 92.4 µM
# How it was run: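 HCT-116 wild-type, overnight attachment; 2hr drug exposure, 37C; CellTiter-Glo luminescent ATP readout after 30min RT.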
SMILES,Potency,"activity change, negative = cytotoxicity"
O=C1NC(=O)c2cccc3cccc1c23,inactive,–
Cc1ccc(NC(=O)N(C)C)cc1NC(=O)N(C)C,inactive,–
O=[N+]([O-])C1(Br)COCOC1,inactive,–
O=C(O)c1cccc(Oc2ccccc2)c1,inactive,–
Nc1c(Cl)cc(Cl)cc1[N+](=O)[O-],inactive,–
C=C(C)c1ccccc1,inactive,–
N[C@@H](Cc1cc(I)c(O)c(I)c1)C(=O)O,inactive,–
CCCCCc1ccco1,inactive,–
CSCC[C@H](NC(=O)[C@H](Cc1c[nH]c2ccccc12)NC(=O)CCNC(=O)OC(C)(C)C)C(=O)N[C@@H](CC(=O)O)C(=O)N[C@@H](Cc1ccccc1)C(N)=O,inactive,–
O=C(Nc1ccc(C(=O)O)c(O)c1)c1ccccc1,inactive,–
COC(OC)OC,inactive,–
CC(C)COC(=O)COc1cc(Cl)c(Cl)cc1Cl,inactive,–
BrC(Br)C(Br)Br,inactive,–
O=c1[nH][nH]c(=O)c2cc([N+](=O)[O-])ccc12,inactive,–
C1CCCCC1,inactive,–
O=C(Oc1ccccc1)c1ccc2ccccc2c1O,inactive,–
COC(=O)CC(C(C)=O)C(=O)OC (stereo unspecified),inactive,–

SMILES,Potency,"activity change, negative = cytotoxicity"
NC(=O)c1ccccc1[N+](=O)[O-],inactive,–
Cc1ccc(N(CCO)CCO)cc1,inactive,–
CC[C@H]1OC(=O)[C@H](C)[C@@H](O[C@H]2C[C@@](C)(OC)[C@@H](O)[C@H](C)O2)[C@H](C)[C@@H](O[C@@H]2O[C@H](C)C[C@H](N(C)C)[C@H]2O)[C@](C)(O)C[C@@H](C)CN(C)[C@H](C)[C@@H](O)[C@]1(C)O,inactive,–
SCCc1cnccn1,inactive,–
Cc1ccc(N(CC2=NCCN2)c2cccc(O)c2)cc1,inactive,–
O=S(=O)(O)CO,inactive,–
O=C(c1ccccc1)c1ccc(O)cc1,inactive,–
CC(CCc1ccc(O)cc1)NCCc1ccc(O)c(O)c1 (stereo unspecified),inactive,–
O=C(O)CO,inactive,–
CCCCCCCCCCCCCOS(=O)(=O)O,inactive,–
CCC(Cl)CC(Cl)C(Cl)C(Cl)C(Cl)C(C)Cl (stereo unspecified),–,-3.08% [at 19 µM] (inactive)
COc1cc(NCc2ccc3nc(N)nc(N)c3c2C)cc(OC)c1OC,inactive,–
CC(C)COC(=O)c1ccc(O)cc1,inactive,–
ClC1=C(Cl)C1(Cl)Cl,inactive,–
Cc1ccc(Nc2c(F)cccc2Cl)c(CC(=O)O)c1,inactive,–
CCSC(=O)N(CC)CC,inactive,–
CC(C)C(=O)OCCOc1ccccc1,inactive,–
